Source: PubChem BioAssay (NCATS)
Several values for one entry are separate records, joined by “and”; a condition that tells them apart may be missing. Equal values may be shown once. Records with an inconclusive call do not appear. Where a call stands in place of a potency, no number is given. Activity calls are given as the source filed them. Calls come from the whole dose curve; as a rule, active = well fitted curve in the direction sought with a large enough effect; inconclusive = small, poorly fitted or top-dose-only effect, or another doubt; inactive = no such curve, though single readings can be large; an effect the other way counts as inactive or inconclusive.

Biological target: Cytochrome P450 3A4 (Homo sapiens) (UniProt P08684)
Assay: qHTS Assay for Activators of Cytochrome P450 3A4 (AID 885); note: nearly all actives have a fitted effect of over 65% in size
Settings: recombinant CYP3A4, Luciferin-PPXE luminescence, 60 min; series mostly up to 57.1 µM
Outline: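 Human CYP3A4 (20 nM) with Luciferin-PPXE at 25 uM (its KM) in 200 mM KPO4; 10 min compound preincubation, then NADPH regeneration and 60 min reaction at RT. Luciferin read by luminescence; normalized to 57 uM ketoconazole full inhibition.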
Potency is the fitted concentration of half-maximal effect.

Chain of Cytochrome P450 3A4 (Homo sapiens) (P08684 whole entry, looked up): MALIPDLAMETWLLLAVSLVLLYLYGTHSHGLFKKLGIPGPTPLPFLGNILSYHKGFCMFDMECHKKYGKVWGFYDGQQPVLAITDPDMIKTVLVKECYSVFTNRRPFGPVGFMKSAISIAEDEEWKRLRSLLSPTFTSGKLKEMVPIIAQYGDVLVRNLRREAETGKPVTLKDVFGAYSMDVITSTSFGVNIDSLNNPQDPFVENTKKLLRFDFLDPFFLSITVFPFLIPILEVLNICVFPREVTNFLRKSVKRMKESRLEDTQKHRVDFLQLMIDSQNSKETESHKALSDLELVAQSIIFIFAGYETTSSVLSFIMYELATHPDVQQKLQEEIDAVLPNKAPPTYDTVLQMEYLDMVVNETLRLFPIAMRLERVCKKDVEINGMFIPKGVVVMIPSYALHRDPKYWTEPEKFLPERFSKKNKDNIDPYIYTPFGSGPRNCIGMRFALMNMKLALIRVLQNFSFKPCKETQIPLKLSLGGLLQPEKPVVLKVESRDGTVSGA

Row | Compound | Potency
1 | CN(C(=O)CN(CCO)CC(=O)N(C)C(C)(C)Cc1ccccc1)C(C)(C)Cc1ccccc1 | inactive
2 | O=C(CCCN1CCC(O)(c2ccc(Br)cc2)CC1)c1ccc(F)cc1 | 10 µM (active)
3 | O=C(OCC(O)CO)c1ccccc1Nc1ccnc2cc(Cl)ccc12 (centres undefined) | inactive
4 | CCCCc1nc(Cl)c(CO)n1Cc1ccc(-c2ccccc2-c2nn[nH]n2)cc1 | inactive
5 | COc1c2occc2c(OC)c2c(=O)cc(C)oc12 | inactive
6 | CNCC[C@@H](Oc1ccccc1C)c1ccccc1 | inactive
7 | O=C(COc1ccc(Cl)cc1)N1CCN(Cc2ccc3c(c2)OCO3)CC1 | inactive
8 | CC(Cc1cccc(C(F)(F)F)c1)NCCOC(=O)c1ccccc1 (centres undefined) | inactive
9 | O=C1c2ccccc2C(=O)C1c1ccccc1 | inactive
10 | CN(C)CC/C=C1\c2ccccc2Sc2ccc(Cl)cc21 | inactive
11 | CC(C)(C(=O)c1cccnc1)c1cccnc1 | inactive

Biological target: Cytochrome P450 2D6 (Homo sapiens) (UniProt P10635)
Assay: qHTS Assay for Inhibitors and Substrates of Cytochrome P450 2D6 (AID 891); note: nearly all actives have a fitted effect of over 60% in size
Settings: recombinant CYP2D6, luciferin-ME EGE luminescence; series mostly up to 57.1 µM
Outline: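 Human CYP2D6 (5 nM) with 30 uM Luciferin-ME EGE (at Km) in 100 mM KPO4, compound preincubated 10 min, then NADPH regeneration system for 60 min at room temperature. Luciferin read by luminescence; normalized to 1.43 uM quinidine.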

Chain of Cytochrome P450 2D6 (Homo sapiens) (P10635 whole entry, looked up): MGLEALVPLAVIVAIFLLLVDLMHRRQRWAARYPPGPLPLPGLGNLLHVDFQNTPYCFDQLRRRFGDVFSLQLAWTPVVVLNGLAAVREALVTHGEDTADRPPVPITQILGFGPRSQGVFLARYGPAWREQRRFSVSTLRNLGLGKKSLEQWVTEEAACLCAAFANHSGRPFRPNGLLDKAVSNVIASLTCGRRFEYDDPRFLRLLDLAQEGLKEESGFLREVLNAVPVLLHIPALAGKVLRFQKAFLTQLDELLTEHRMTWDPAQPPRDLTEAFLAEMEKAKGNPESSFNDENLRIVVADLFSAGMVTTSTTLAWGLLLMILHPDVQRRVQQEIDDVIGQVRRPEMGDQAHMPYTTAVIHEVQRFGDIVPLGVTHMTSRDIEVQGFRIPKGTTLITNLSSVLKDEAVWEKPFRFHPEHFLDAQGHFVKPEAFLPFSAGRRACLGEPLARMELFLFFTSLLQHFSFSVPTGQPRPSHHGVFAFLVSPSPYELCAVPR

Row | Compound | Potency
12 | CN(C(=O)CN(CCO)CC(=O)N(C)C(C)(C)Cc1ccccc1)C(C)(C)Cc1ccccc1 | 3.16 µM (active)
13 | O=C(CCCN1CCC(O)(c2ccc(Br)cc2)CC1)c1ccc(F)cc1 | 3.98 µM (active)
14 | Cc1cccc(C)c1NC(=O)CN1CCN(CCCC(c2ccc(F)cc2)c2ccc(F)cc2)CC1 | 5.01 µM (active)
15 | CCN1CCC[C@H]1CNC(=O)c1c(OC)ccc(Br)c1OC | 0.199 µM (active)
16 | CN1CCC(=C2c3ccccc3Sc3ccccc32)CC1 | 3.98 µM (active)
17 | OC(CCN1CCCCC1)(c1ccccc1)c1ccccc1 | 5.01 µM (active) and 1.26 µM (active)
18 | O=C(COc1ccc(Cl)cc1)N1CCN(Cc2ccc3c(c2)OCO3)CC1 | 0.199 µM (active)
19 | CN(C)CC/C=C1\c2ccccc2Sc2ccc(Cl)cc21 | 2.51 µM (active)
